SF-1 inh: SF-1 (human) inhibition. Q13285. CHO-K1 Gal4-SF-1 LBD luciferase reporter. inhibition, % at 10 µM. actives 0.55% (n = 65,000). AID 525;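 active means inhibition above the mean inhibition of all tested compounds plus 3 SD, cut at about 48% in these data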;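 further: 0% = SF-1 transfected cells with DMSO and 100% = mock-transfected cells lacking SF-1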
Target sequence (Q13285 whole entry, looked up, the tested form may be a part): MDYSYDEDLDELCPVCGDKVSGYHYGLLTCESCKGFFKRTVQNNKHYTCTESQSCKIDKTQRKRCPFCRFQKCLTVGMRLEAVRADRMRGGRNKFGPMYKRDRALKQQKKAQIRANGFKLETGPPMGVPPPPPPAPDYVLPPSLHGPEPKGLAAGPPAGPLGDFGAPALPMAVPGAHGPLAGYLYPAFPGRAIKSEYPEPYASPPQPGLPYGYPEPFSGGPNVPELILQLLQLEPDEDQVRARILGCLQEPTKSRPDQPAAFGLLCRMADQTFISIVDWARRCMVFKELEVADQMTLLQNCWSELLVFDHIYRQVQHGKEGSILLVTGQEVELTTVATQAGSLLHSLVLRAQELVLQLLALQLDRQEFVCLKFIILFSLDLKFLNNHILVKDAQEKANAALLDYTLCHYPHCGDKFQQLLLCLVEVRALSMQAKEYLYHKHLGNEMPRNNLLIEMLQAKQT
Active calls of the source: *. This is one part of a sample in which hits are shown more often than they occur.

`O=C(NCCN1CCOCC1)C1CCC(=O)N1C1CCCCC1` (stereo unspecified) gave SF-1 inh 11.0.
Screening CCN1C(=O)c2ccccc2S(=O)c2ccc(C(=O)NCCCN3CCCC3=O)cc21 (stereo unspecified) returned SF-1 inh -33.2.
Screening CN1/C(=C/C(=O)c2nc(S(C)(=O)=O)ncc2Cl)C(C)(C)c2ccccc21 returned SF-1 inh 60.6*.
For COc1cc2c(cc1NC(=O)c1cncc(Br)c1)oc1ccccc12 the results were SF-1 inh -2.2.
COc1cccc(-c2nc(-c3ccccc3)no2)c1 was read as SF-1 inh 9.4.
`O=[n+]1c2c(n([O-])c3cc(F)c(F)cc31)CCCC2` gave SF-1 inh 6.6.
For N=c1c2c3c(sc2nc2n1CCCCC2)CCCCC3 the results were SF-1 inh -12.5.
`O=C(O)c1cccc(OCc2ccccc2Cl)c1` gave SF-1 inh -80.1.
COc1ccccc1N1CCN(C(=O)c2ccc(S(=O)(=O)N3CCCC3)cc2)CC1 was read as SF-1 inh -9.7.
For NC(=O)C1CCN(CCC(=O)Nc2cccc(Cl)c2)CC1 the results were SF-1 inh -0.2.
`c1ccc2nc(-c3nc4ccccc4[nH]3)ccc2c1` gave SF-1 inh 67.2*.
Screening O=c1c2ccccc2cnn1-c1nc2ccccc2s1 returned SF-1 inh 90.0*.
`Cc1cc(C)n2nnnc2c1C#N` gave SF-1 inh -5.1.
Screening Cc1cccc(-n2ncc3c(N4CCOCC4)ncnc32)c1 returned SF-1 inh 64.6*.
CC1CC(=O)N(CC(=O)Nc2ccc3c(c2)OCCO3)c2ccccc2S1 (stereo unspecified) was read as SF-1 inh -0.4.
Screening COCCCNC(=O)CCN1C(=O)COc2ccccc21 returned SF-1 inh 8.9.
Screening c1ccc(N2CCN(c3ncnc4sc5c(c34)CCC5)CC2)cc1 returned SF-1 inh 3.7.
`C/C(=N\O)c1ccc2c3c([nH]c2c1)CCCC3` gave SF-1 inh -64.1.
Screening CCN(CC)CCNC(=O)C1c2cc(OC)c(OC)cc2C(=O)N2CCc3ccccc3C12 (stereo unspecified) returned SF-1 inh -15.2.
Screening COc1ccccc1C(=O)NCc1ccc2c(c1)OCO2 returned SF-1 inh 28.3.
For CC(=O)N1CCc2cc3nc(C)cc(C)c3cc21 the results were SF-1 inh -0.2.
Cc1cc(-c2ccccc2)nc(N2CCC(C(=O)NC(C)C)CC2)n1 was read as SF-1 inh -96.8.
Screening CCc1ccc(-c2nc(CSCC(=O)NCCCN3CCCC3=O)c(C)o2)cc1 returned SF-1 inh 63.3*.
`O=C(CSc1nnnn1C1CC2CCC1C2)Nc1ccnc2ccccc12` (stereo unspecified) gave SF-1 inh 75.9*.
`CC(=O)NCc1ccc(-c2csc(N)n2)s1` gave SF-1 inh 6.7.
Screening CCOC(=O)c1c(N)sn(-c2ccccc2C)c1=S returned SF-1 inh -0.2.
Cn1cc(/C=N/n2cnc3scc(-c4ccc(Cl)cc4)c3c2=O)c2ccccc21 was read as SF-1 inh 80.8*.
Screening CCCc1cc(=O)n2[nH]c(-c3ccc(Br)cc3)cc2n1 returned SF-1 inh -111.6.
For CCN(CC)Cc1c[nH]c2c(C(=O)OC)cccc12 the results were SF-1 inh -9.1.
Screening CCN1C=CC(=C2C(=O)c3ccccc3C2=O)C=C1 returned SF-1 inh 79.7*.
For COc1cc(NC(=O)CN2C(=O)c3ccccc3C2=O)c(C(=O)O)cc1OC the results were SF-1 inh -3.6.
O=c1c2ccccc2nnn1CSc1ccc2c(c1)OCCO2 was read as SF-1 inh -77.3.
Screening CN(C)C(=O)CCc1nc(-c2ccc(C(C)(C)C)cc2)no1 returned SF-1 inh 83.3*.
Screening CC(=O)c1c(C)nc2nonc2c1N returned SF-1 inh 4.2.
For Cc1c(C(=O)Nc2ccccn2)oc2ccccc12 the results were SF-1 inh -68.7.
CCCCP(=O)(CCCC)c1ccccc1C(=O)O was read as SF-1 inh -10.5.
For COc1ccc(-n2ncc3c(NCc4ccccn4)ncnc32)cc1 the results were SF-1 inh -56.4.
Screening COc1ccc2[nH]c(=O)c(CN(C(=O)c3ccco3)C3CCCCC3)cc2c1 returned SF-1 inh 10.0.
`COc1ccc2cc(C(=O)NCc3ccco3)c(=O)oc2c1` gave SF-1 inh 11.0.
For CC(C(=O)NC1CCCC1)N(C(=O)c1snc(C(N)=O)c1N)c1ccc2c(c1)OCCO2 (stereo unspecified) the results were SF-1 inh -6.9.
For O=S(=O)(N1CCCCCC1)N1CCN(S(=O)(=O)N2CCOCC2)CC1 the results were SF-1 inh -3.1.
Screening COc1ccc(OCc2cccc(C(=O)O)c2)cc1 returned SF-1 inh 94.5*.

High-throughput results: PubChem BioAssay, The Scripps Research Institute Molecular Screening Center
